Results: ChEMBL document CHEMBL4513140, “CO-ADD screening of Lancaster University (UK) compounds” (2021)
Measured potencies and affinities stand elsewhere.

Key:
Klebsiella pneumoniae = conditions: Concentration 32 ug.mL-1; ASSAY_TEST Inhibition of Bacterial Growth; detection method Absorption (OD600); MEDIA CAMHB; plate type 384well; NBS; CORNING #3640; time 18 hr
Candida albicans = conditions: 32 ug/mL
Cryptococcus neoformans = conditions: Concentration 32 ug.mL-1; ASSAY_TEST Inhibition of Fungal Growth; detection method Resazurin; Absorption (OD600-OD570); plate type 384well; NBS; CORNING #3640

SMILES	Inhibition (Klebsiella pneumoniae)	Inhibition (Candida albicans)	Inhibition (Cryptococcus neoformans)
CC(=NN)c1cc(/C(C)=N/N)cc(/C(C)=N/N)c1	4.02%	5.62%	-41.95%
COC(=O)c1ccc(S)cc1	-1.57%	2.97%	-49.69%
c1ccc2nc3c4cccnc4c4ncccc4c3nc2c1	2.4%	9.1%	-49.42%
CC(=O)c1cc(C(C)=O)cc(C(C)=O)c1	7.55%	2.92%	-57.45%
